High-throughput results: PubChem BioAssay, several laboratories
Only some compounds are listed: those with a hit (about 1.5% of all), similar ones and a draw of the others.
IDE cell activ – activators of human insulin-degrading enzyme in cells. P14735. HEK cells, FAbeta-B cleavage, fluorescence polarization; 0% vehicle, 100% cell-free pure enzyme wells. activation, % at 5.96 µM. hit rate 0.073% among 340,000. AID 493087;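 active = activation above the mean of all tested compounds plus 3 SD, set per screening campaign, cut at about 17% in these data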
Target sequence (P14735 whole entry, looked up): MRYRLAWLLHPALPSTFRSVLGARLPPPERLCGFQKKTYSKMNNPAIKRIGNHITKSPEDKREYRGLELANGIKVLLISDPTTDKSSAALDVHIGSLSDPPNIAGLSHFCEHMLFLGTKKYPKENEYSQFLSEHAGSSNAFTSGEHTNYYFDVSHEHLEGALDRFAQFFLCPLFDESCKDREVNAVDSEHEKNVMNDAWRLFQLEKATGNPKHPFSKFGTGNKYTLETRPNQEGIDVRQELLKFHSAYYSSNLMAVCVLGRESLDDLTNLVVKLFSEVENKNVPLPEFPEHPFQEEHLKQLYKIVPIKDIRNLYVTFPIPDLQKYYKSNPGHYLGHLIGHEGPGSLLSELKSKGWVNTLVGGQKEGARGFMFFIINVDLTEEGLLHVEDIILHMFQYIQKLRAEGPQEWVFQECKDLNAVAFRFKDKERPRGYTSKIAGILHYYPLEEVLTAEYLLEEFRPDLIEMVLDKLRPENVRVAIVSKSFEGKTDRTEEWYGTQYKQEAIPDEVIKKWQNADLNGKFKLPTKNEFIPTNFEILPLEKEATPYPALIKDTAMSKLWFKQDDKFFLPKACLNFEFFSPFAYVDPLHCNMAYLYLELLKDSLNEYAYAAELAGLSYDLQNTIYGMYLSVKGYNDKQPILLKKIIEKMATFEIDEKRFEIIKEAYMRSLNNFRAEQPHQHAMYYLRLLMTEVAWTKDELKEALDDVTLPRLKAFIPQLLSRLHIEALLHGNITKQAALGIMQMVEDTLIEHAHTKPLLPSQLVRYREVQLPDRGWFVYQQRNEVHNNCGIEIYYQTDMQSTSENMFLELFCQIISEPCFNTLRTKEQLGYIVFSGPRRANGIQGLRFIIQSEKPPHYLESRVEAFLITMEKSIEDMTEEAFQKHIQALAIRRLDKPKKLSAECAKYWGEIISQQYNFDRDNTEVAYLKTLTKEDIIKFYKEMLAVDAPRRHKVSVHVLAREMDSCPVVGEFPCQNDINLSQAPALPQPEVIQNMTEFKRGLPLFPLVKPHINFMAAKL
IDE cell inh – cellular human IDE inhibition | P14735 | HEK cells, FAbetaB cleavage, fluorescence polarization | inhibition, % at 5.59 µM | hit rate 0.41% among 320,000;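 active = percent inhibition above the average of all tested compounds plus 3 SD, set per screening campaign, cut at about 16% in these data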;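 also: IDE supplied by intact live HEK cells; FP after avidin binding of uncleaved biotin substrate so inhibition keeps polarization high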
cardiac RTF act – increases calcium sensitivity of human cardiac regulated thin filaments. hit rate 0.24% among 340,000. AID 493008. activation, % at 7.2 µM. P19429+P45379. IANBD-labeled TnC RTF fluorescence at EC20 calcium; 0% EC20 calcium, 100% full calcium;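 active = activation above the mean over all tested compounds plus 3 SD, cut at about 30% in these data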;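 also: rise in fluorescence read as greater calcium sensitivity of cardiac thin filaments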
CRFR2-BP ag – CRF-BP/CRF-R2 complex agonism | HEK293 CRF-R2/CRF-BP, calcium dye fluorescence (FLIPR); percent of saturating CRF peptide response | activation, % at 13.2 µM | hit rate 0.46% among 350,000;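 active = activation of at least 50%, plus an integration ratio under a set limit after plate pattern correction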
RTF Ca sens inh – cardiac RTF calcium desensitization; P19429+P45379; IANBD-labeled cardiac RTF, Ca2+ fluorescence; inhibition, % at 7.15 µM; hit rate 0.12% among 340,000;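 active = inhibition above the mean inhibition of all tested compounds plus 3 SD, cut at about 17% in these data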;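 also: assay run at fixed EC70 calcium of 1.6 mM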
CRFR2-BP antag – CRF-BP/CRF-R2 complex antagonism; HEK293 CRF-R2/CRF-BP, CRF-induced calcium fluorescence; inhibition, % at 11.8 µM; hit rate 0.59% among 350,000; AID 588475;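 active = inhibition of the ligand-induced calcium signal above about 50% at the single tested concentration, limit read from the data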
Numbers stand for hits.

How did CCCn1cnc2cc(NCc3ccc(Br)cc3)ccc21 do in these assays?
IDE cell activ: inactive; IDE cell inh: inactive; cardiac RTF act: inactive; CRFR2-BP ag: inactive; RTF Ca sens inh: inactive; CRFR2-BP antag: inactive

How did CC(C)c1ccc(Nc2nc(Cl)nc(NCc3ccco3)n2)cc1 do in these assays?
IDE cell activ: inactive; IDE cell inh: inactive; cardiac RTF act: inactive; CRFR2-BP ag: inactive; RTF Ca sens inh: inactive; CRFR2-BP antag: inactive

Results for CCC(=O)OCc1c(C(F)(F)F)nn(C)c1Sc1ccc(F)cc1 ?
IDE cell activ: inactive; IDE cell inh: inactive; cardiac RTF act: inactive; CRFR2-BP ag: inactive; RTF Ca sens inh: inactive; CRFR2-BP antag: 51.1

What do the screens show for `CCC(=O)NC(C)c1cc(Cl)c2ccccc2c1O` (stereo unspecified)?
IDE cell activ: inactive; IDE cell inh: inactive; cardiac RTF act: inactive; CRFR2-BP ag: inactive; RTF Ca sens inh: inactive; CRFR2-BP antag: inactive

What do the screens show for `CCn1c(Oc2ccccc2)nc2c1c(=O)n(C)c(=O)n2C`?
IDE cell activ: inactive; IDE cell inh: inactive; cardiac RTF act: inactive; CRFR2-BP ag: inactive; RTF Ca sens inh: inactive; CRFR2-BP antag: inactive

What do the screens show for `CCOc1ccc(CN(C)CC(=O)Nc2ccc(N3CCOCC3)cc2)cc1OC`?
IDE cell activ: inactive; IDE cell inh: inactive; cardiac RTF act: inactive; CRFR2-BP ag: inactive; RTF Ca sens inh: inactive; CRFR2-BP antag: inactive

Results for COc1ccc(CCNC(N)=S)cc1OC ?
IDE cell activ: inactive; IDE cell inh: inactive; cardiac RTF act: inactive; CRFR2-BP ag: inactive; RTF Ca sens inh: inactive; CRFR2-BP antag: 63

How did O=C(CCl)Nc1ccccc1Sc1ccc(Cl)cc1 do in these assays?
IDE cell activ: inactive; IDE cell inh: inactive; cardiac RTF act: inactive; CRFR2-BP ag: inactive; RTF Ca sens inh: inactive; CRFR2-BP antag: 67.4

How did CCOC(=O)c1cc[nH]c1CC(=O)NC do in these assays?
IDE cell activ: inactive; IDE cell inh: inactive; cardiac RTF act: inactive; CRFR2-BP ag: inactive; RTF Ca sens inh: inactive; CRFR2-BP antag: inactive

What do the screens show for `CCC1CCCCN1S(=O)(=O)c1ccc(C(=O)Nc2nnc(C3=COCCO3)o2)cc1` (stereo unspecified)?
IDE cell activ: inactive; IDE cell inh: inactive; cardiac RTF act: inactive; CRFR2-BP ag: inactive; RTF Ca sens inh: inactive; CRFR2-BP antag: inactive

How did CS(=O)(=O)Nc1nc2n(n1)C(c1ccccc1)CC(c1ccccc1)N2 (stereo unspecified) do in these assays?
IDE cell activ: inactive; IDE cell inh: inactive; cardiac RTF act: inactive; CRFR2-BP ag: inactive; RTF Ca sens inh: inactive; CRFR2-BP antag: 106

How did CCOc1ccc(NS(=O)(=O)c2ccc(C(=O)NCC(c3cccs3)N3CCOCC3)cc2)cc1 (stereo unspecified) do in these assays?
IDE cell activ: inactive; IDE cell inh: inactive; cardiac RTF act: inactive; CRFR2-BP ag: 61; RTF Ca sens inh: inactive; CRFR2-BP antag: inactive

What do the screens show for `COC(=O)C(CCC(C(=O)OC)N1C(=O)c2ccccc2C1=O)N1C(=O)c2ccccc2C1=O` (stereo unspecified)?
IDE cell activ: inactive; cardiac RTF act: inactive; CRFR2-BP ag: inactive; RTF Ca sens inh: inactive; CRFR2-BP antag: inactive

How did COc1ccc(C(=O)Nc2cc(C(C)=O)c(C)oc2=O)cc1 do in these assays?
IDE cell activ: inactive; IDE cell inh: inactive; cardiac RTF act: inactive; CRFR2-BP ag: inactive; RTF Ca sens inh: inactive; CRFR2-BP antag: inactive

How did COc1ccccc1NC(=O)/C(C#N)=C/c1cc([N+](=O)[O-])ccc1N1CCCC1 do in these assays?
IDE cell activ: inactive; IDE cell inh: inactive; cardiac RTF act: inactive; CRFR2-BP ag: 92; RTF Ca sens inh: inactive; CRFR2-BP antag: inactive

Results for O=C(/C=C/c1ccco1)OCc1nnc(-c2ccccc2)o1 ?
IDE cell activ: inactive; IDE cell inh: inactive; cardiac RTF act: inactive; CRFR2-BP ag: inactive; RTF Ca sens inh: inactive; CRFR2-BP antag: inactive

Results for COc1ccc(C2CCCN2C(=S)Nc2ccc(C)c(C)c2)cc1OC (stereo unspecified) ?
IDE cell activ: inactive; IDE cell inh: inactive; cardiac RTF act: inactive; CRFR2-BP ag: inactive; RTF Ca sens inh: inactive; CRFR2-BP antag: inactive

How did Cc1ccc(C(=O)N2CCC(C(=O)c3c(C)cc(C)cc3C)CC2)cc1 do in these assays?
IDE cell activ: inactive; IDE cell inh: inactive; cardiac RTF act: inactive; CRFR2-BP ag: inactive; RTF Ca sens inh: inactive; CRFR2-BP antag: inactive

What do the screens show for `CCn1nc(C)c(NC(=O)c2ccc(Cl)cc2)c1C`?
IDE cell activ: inactive; IDE cell inh: inactive; cardiac RTF act: inactive; CRFR2-BP ag: inactive; RTF Ca sens inh: inactive; CRFR2-BP antag: inactive
